# Experimental data from PubChem BioAssay AID504374 (National Center for Advancing Translational Sciences (NCATS), 2011).
# Screen size: about 1,500 compounds; about 100 (6.7%) were called active. A call without a number means that no potency is given here. Not shown: some 7% with an inconclusive outcome. The call rests on the fitted dose curve; in most records, active means well fitted inhibition curve with a large enough effect; inconclusive means small, poorly fitted or top-dose-only effect, or effect the other way; inactive means flat fitted curve, though single readings scatter. The full list was thinned out, with actives kept by preference.
# Target: Runt-related transcription factor 1 (Homo sapiens) + Core-binding factor subunit beta (Homo sapiens) (UniProt Q01196+Q13951)
# Assay: qHTS Assay for Compounds Blocking the Interaction Between CBF-beta and RUNX1 for the Treatment of Acute Myeloid Leukemia: Hit Validation; further: nearly all actives have a fitted effect of over 60% in size
# Conditions: AlphaScreen CBFb-His/RUNX1-biotin binding; series mostly up to 59.8 µM
# From the text: NIH Chemical Genomics Center [NCGC]
# NIH Molecular Libraries Probe Production centers Network [MLPCN]
# Assay Submitter (PI): Paul Liu
# Core Binding Factor (CBF) abnormalities are associated with 20-25% of all acute myeloid leukemias (AML), of which 5-10% are further sub classified as acute myelomonocytic leukemia with eosinophilia, also known as M4Eo in the FAB classification scheme. This subtype of leukemia is usually associated with chromosome 16 inversion (p13:q22). Chromosome 16 inversion results in formation of the fusion oncogene CBFB-MYH11, which encodes the fusion protein CBF-beta-SMMHC.
# It has been hypothesized that the interference of CBF-beta and RUNX1 binding could have therapeutic implications for patients with CBF mediated leukemias. We developed a CBF-beta and RUNX1 binding assay in AlphaScreenTM format and optimized it for high throughput screening to search for inhibitors. The goal of this project is to screen MLPCN's compound collection (MLSMR) for identifying the inhibitors of the interaction between CBF-beta and RUNX1 proteins as research probes. If these probes work well in the animal models, the ultimate goal of this project is to development a new drug treatment for this disease.
# This assay can not be used to assess how apparent inhibitors interfere with protein binding, and whether inhibitors specifically bind to either protein. Disruption of this protein-protein interaction, through any mechanism, is the intended target activity.
# The present data set was run to confirm the activity of hits from the primary screen.
# NCGC Assay Protocol Summary:
# Step, Parameter, Description
# (1) Reagent, 3 uL CBFb-His/RUNX1-biotin mix incubated together for 20 minutes at room temperature (30 nM each)
# (2) Compound or control, 23 nL compound stock solution
# (3) Incubation, 15 minutes at Room temperature
# (4) Reagent, 1 uL 50 ng each of beads (Nickel beads and streptavidin beads)
# (5) Incubation, 90 minutes at Room temperature
# (6) Detection, Excitation=365 nm Emission=440 nm, Envision reader in AlphaScreenTM mode
# Keywords: MLSMR, MLPCN, NIH Roadmap, qHTS, NCGC, Core binding factor, CBF, CBF-beta, Acute myeloid leukemia
# Potency means the concentration at half of the fitted maximal effect.
# Runt-related transcription factor 1 (Homo sapiens) + Core-binding factor subunit beta (Homo sapiens), sequence (Q01196 whole entry, looked up): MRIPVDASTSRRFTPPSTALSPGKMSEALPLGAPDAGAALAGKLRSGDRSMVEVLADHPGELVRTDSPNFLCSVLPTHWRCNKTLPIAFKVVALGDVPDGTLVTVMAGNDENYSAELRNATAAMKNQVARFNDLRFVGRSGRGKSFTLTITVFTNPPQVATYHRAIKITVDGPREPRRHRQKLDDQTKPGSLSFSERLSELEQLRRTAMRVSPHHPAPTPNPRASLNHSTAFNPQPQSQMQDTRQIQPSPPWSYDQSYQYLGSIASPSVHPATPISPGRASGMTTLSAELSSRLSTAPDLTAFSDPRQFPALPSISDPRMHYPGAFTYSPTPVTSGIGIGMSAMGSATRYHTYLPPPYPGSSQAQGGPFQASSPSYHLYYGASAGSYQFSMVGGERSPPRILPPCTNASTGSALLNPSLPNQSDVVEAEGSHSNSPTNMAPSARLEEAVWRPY
# Runt-related transcription factor 1 (Homo sapiens) + Core-binding factor subunit beta (Homo sapiens), sequence (Q13951 whole entry, looked up): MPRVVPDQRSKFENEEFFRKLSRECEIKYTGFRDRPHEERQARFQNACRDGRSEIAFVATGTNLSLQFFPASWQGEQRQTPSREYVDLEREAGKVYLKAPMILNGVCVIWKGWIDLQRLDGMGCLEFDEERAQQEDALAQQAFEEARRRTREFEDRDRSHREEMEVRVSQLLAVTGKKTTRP
row,Compound,Potency
1,CCOC(=O)CC(=O)CSc1nc(CC)c(C)cc1C#N,inactive
2,Cc1cccc(NC(=S)N(CCN(C)C)C(C)c2ccccn2)c1 (configuration not stated),6.87 µM (active)
3,COc1ccc(/C=N/NC(=S)Nc2cc(C(F)(F)F)ccc2Cl)cc1,inactive
4,O=C1c2ccccc2C(=O)c2c(Nc3ccc(CCO)cc3)ccc(O)c21,0.794 µM (active)
5,COc1cc(/C=N/NC(=O)c2cncc(Br)c2)cc([N+](=O)[O-])c1O,2.82 µM (active)
6,Cc1ccccc1NC(=S)N(CCN(C)C)C(C)c1ccccn1 (configuration not stated),4.86 µM (active)
7,COCc1cc(=O)[nH]c2c1c(-c1ccccc1)nn2C,inactive
8,c1ccc(-c2ccccn2)nc1,7.94 µM (active)
9,Cc1cc2nc(-c3ccccc3)cc(=O)n2[nH]1,inactive
10,CC/C(=C(\c1ccccc1)c1ccc(OCCN(C)C)cc1)c1ccccc1,24.4 µM (active)
11,CCc1cccc(NC(=O)CCCCCC2NC(=O)NC2C)c1 (configuration not stated),0.447 µM (active)
12,Clc1ccc(Nc2ccc(Cl)nn2)cc1,inactive
13,CC1=[N+](C)N(c2ccccc2)C(=O)C1N=C/C=C/c1ccccc1 (configuration not stated),inactive
14,CN=c1scc(-c2ccccc2F)n1/N=C/c1ccc(O)c(O)c1O,6.87 µM (active)
15,CCNC(=O)COC(=O)c1cc(S(=O)(=O)N2CCCCC2)ccc1C,inactive
16,CCc1c(-c2ccccc2)[n+](=O)c2c(n1[O-])CCC2,inactive
17,Cc1onc(-c2c(F)cccc2Cl)c1C(O)c1ccc(F)cc1 (configuration not stated),inactive
18,Cn1c(=O)c2cc3ccccc3nc2n(C)c1=O,inactive
19,CC(C)(C)NC(=O)NCCc1ccccc1,inactive

row,Compound,Potency
1,CC(=O)c1cc(C#N)c(SCc2ccccn2)nc1C,inactive
2,O=C(CCCCCCCCCCC(=O)NCc1cccnc1)NCc1cccnc1,inactive
3,O=C(COc1ccc([N+](=O)[O-])cc1Cl)N1CCOCC1,inactive
4,COC(=O)c1[nH]c2cc(OC)ccc2c1NC(=O)c1c(F)cccc1F,inactive
5,O=[N+]([O-])c1ccccc1CSc1ccccn1,inactive
6,CN1CCN(c2nnc(-c3ccccc3)c(-c3ccccc3)n2)CC1,inactive
7,O=C1Nc2ccccc2C1(O)Cc1ccccn1 (configuration not stated),inactive
8,Fc1ccc(-c2cc(-c3cccs3)cc(-c3ccccc3)n2)cc1,inactive
9,COc1ccc(Nc2cc(=O)n(-c3ccccc3)c3c2c(=O)n(C)c(=O)n3C)cc1,inactive
10,CCOC(=O)/C(C#N)=C/Nc1ccccc1OC(F)(F)F,inactive
11,C/C(=N\Nc1ccc(C#N)cc1[N+](=O)[O-])c1ccc(O)cc1,inactive
12,CN(C)NC(=S)NC1CCS(=O)(=O)C1 (configuration not stated),inactive
13,CCOC(=O)N1CCC(NS(=O)(=O)c2ccccc2)CC1,inactive
14,Cc1nn(C)cc1/C=N/NC(=O)c1ccco1,inactive
15,CCC(=O)Nc1cccc(C(=O)OC)c1,inactive
16,COc1ccc(NC(=O)CSc2ccc(-c3ccccn3)nn2)cc1OC,4.47 µM (active)
17,CCOC(=O)C1CCCN(C(=O)Nc2c(-c3ccccc3)noc2C)C1 (configuration not stated),inactive
18,O=C(O)COCC(=O)N1CCN(C2c3ccccc3-c3ccccc32)CC1,inactive
19,c1ccc(-c2ccc(-c3ccccn3)s2)nc1,inactive

row,Compound,Potency
1,Cc1ccc(Cl)cc1NC(=S)N(CCN(C)C)C(C)c1ccccn1 (configuration not stated),5.46 µM (active)
2,CCCN(CCC)C(=O)CC(c1ccccc1)c1ccco1 (configuration not stated),inactive
3,CN(CC(O)CN1CCOCC1)S(=O)(=O)O (configuration not stated),inactive
4,CCOc1ccccc1/C=C(/C#N)C(N)=O,inactive
5,Cc1cccc(-c2n[nH]c(=S)n2/N=C/c2ccco2)c1,inactive
6,Cc1cc(C)n2nc(N)c(N=Nc3ccccc3)c2n1,inactive
7,CCOC(=O)CN1NC2(CCCCCC2)NC1=S,inactive
8,O=C(OCC(O)COC(=O)c1cccnc1)c1cccnc1,inactive
9,CCCCNC(=O)Nc1ncn[nH]1,inactive
10,O=C(CC1NCCNC1=O)NC1Cc2ccccc2C1 (configuration not stated),inactive
11,C=CCNC(=S)Nc1c(C(=O)OC)[nH]c2cc(OC)ccc12,inactive
12,Cc1ccc(C2N=C(N)Nc3nc(=O)c4ccccc4n32)cc1 (configuration not stated),inactive
13,Cc1nn2c(NCCOCCO)c3c(nc2c1-c1ccccc1)CCC3,inactive
14,CCOc1ccc(NC(=O)CSc2ccc(-c3ccccn3)nn2)cc1,5.01 µM (active)
15,O=C1C(CCC(O)c2ccc(F)cc2)C(c2ccc(O)cc2)N1c1ccc(F)cc1 (configuration not stated),15.8 µM (active)
16,Cc1cc(N2CCOCC2)n2ncc(-c3ccc(Cl)cc3)c2n1,inactive
17,CC(C)NC(=O)Nc1cccc(Cl)c1,inactive
18,CCOC(=O)N1CCN(CC(=O)Nc2sc(CC)cc2C(=O)c2ccc(OC)cc2)CC1,inactive
19,Oc1ccc2ccccc2c1C=Nc1ccccc1,inactive
